Results taken from PubChem BioAssay (EPA / NIEHS).
Results filed as inconclusive are left out. The source made the active and inactive calls. The calls were made as follows, unless noted: active = hit-call score of the fitted dose curve at least 0.9, where 1 is the maximum; inactive = score below 0.9.

How the values were obtained:
[1] = read-out: Interleukin-8 (IL8), CXCL8 (gene 3576); assay: BSK_3C_IL8: BioMAP Diversity Plus: 3C Assay for Interleukin-8 (IL8) Biomarker Activity (AID 2283020); settings: primary human endothelial cells (HUVEC); actives raise or lower the signal
Method in brief: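 Primary human umbilical vein endothelial cells were dosed for 24 h. IL-8 was quantified by ELISA and fitted bidirectionally against DMSO. Cytotoxicity was assessed in parallel cultures by SRB staining at 560 nm.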

[2] = read-out: Monokine induced gamma interferon (MIG), CXCL9 (gene 4283); assay: BSK_3C_MIG: BioMAP Diversity Plus: 3C Assay for Monokine induced gamma interferon (MIG) Biomarker Activity (AID 2283021); settings: primary human endothelial cells (HUVEC); actives raise or lower the signal;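 as to AC50: MIG protein level measured by immunoassay in the treated endothelial cultures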
Method in brief: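 HUVEC primary endothelial cultures dosed with chemical; MIG quantified by ELISA at 24 h. Data fitted bidirectionally against DMSO control, with parallel SRB total-protein staining for cytotoxicity.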

[3] = target: human Vitamin D Receptor (VDR), VDR (gene 7421) (UniProt P11473); assay: ATG_VDR_TRANS: Attagene TRANS-FACTORIAL HepG2 Assay for human Vitamin D Receptor (VDR) (AID 2283022; active = hit-call score of the fitted dose curve at least 0.9, where 1 is the maximum)
Sequence of human Vitamin D Receptor (VDR), VDR (gene 7421) (P11473 whole entry, looked up, the tested form may be a part): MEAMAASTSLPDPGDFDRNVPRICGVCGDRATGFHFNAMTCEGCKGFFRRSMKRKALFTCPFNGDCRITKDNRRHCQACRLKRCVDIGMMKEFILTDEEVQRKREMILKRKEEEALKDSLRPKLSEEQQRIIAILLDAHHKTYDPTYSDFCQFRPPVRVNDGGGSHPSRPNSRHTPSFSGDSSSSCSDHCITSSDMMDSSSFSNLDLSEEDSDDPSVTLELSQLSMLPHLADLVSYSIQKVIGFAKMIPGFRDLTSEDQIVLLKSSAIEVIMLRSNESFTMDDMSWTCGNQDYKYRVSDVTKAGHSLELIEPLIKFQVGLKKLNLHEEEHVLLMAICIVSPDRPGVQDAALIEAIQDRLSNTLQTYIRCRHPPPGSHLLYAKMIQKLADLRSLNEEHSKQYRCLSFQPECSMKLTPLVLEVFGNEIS
Method in brief: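 RT-PCR/capillary electrophoresis read-out of reporter mRNA induction in transiently transfected HepG2; 24 h dosing; chimeric NR-Gal4 (TRANS format); gain-of-signal fit against DMSO baseline.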

[4] = BSK_3C_SRB: Viability Assessment in the BioMAP Diversity Plus: 3C Assay (AID 2283023); settings: primary human endothelial cells (HUVEC);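 also: fitted both ways against DMSO so a hit may be signal rise or drop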
Method in brief: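 HUVEC, 24 h post-dose; 10% TCA fix, 0.1% SRB stain, A560 nm. Bidirectional curve fit vs DMSO negative control.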

[5] = read-out: Matrix Metallopeptidase 1 (MMP1), MMP1 (gene 4312); assay: BSK_BE3C_MMP1: BioMAP Diversity Plus: BE3C Assay for Matrix Metallopeptidase 1 (MMP1) Biomarker Activity (AID 2283024); settings: primary human bronchial epithelial cells; actives raise or lower the signal
Method in brief: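 Human primary bronchial epithelial cells (BE3C system) dosed for 24 h; MMP-1 quantified by ELISA. Bidirectional fit against DMSO; cytotoxicity tracked in parallel cultures by SRB total-protein staining.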

[6] = BSK_3C_Vis: BioMAP Diversity Plus: 3C Assay for Morphology Visualization (AID 2283025); settings: primary human endothelial cells (HUVEC);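 also: fitted both ways so gain or loss versus DMSO counts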;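 as to AC50: light microscopy image of cell morphology used as background control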
Method in brief: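 Human umbilical vein endothelial cell morphology was inspected by light microscopy 24 h after chemical dosing; scored bidirectionally relative to DMSO.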

[7] = read-out: Pselectin, SELP (gene 6403); assay: BSK_4H_Pselectin: BioMAP Diversity Plus: 4H Assay for Pselectin Biomarker Activity (AID 2283026); settings: primary human endothelial cells (HUVEC); actives raise or lower the signal
Method in brief: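 Primary human umbilical vein endothelial cells were treated 24 h, and cell-surface P-selectin was then quantified by ELISA. Bidirectional fit versus DMSO; cytotoxicity checked in parallel cultures by SRB total-protein staining.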

[8] = BSK_4H_SRB: Viability Assessment in the BioMAP Diversity Plus: 4H Assay (AID 2283027); settings: primary human endothelial cells (HUVEC);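 also: cells exposed to compound for 24 h before staining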;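 as to AC50: curves fitted both ways versus DMSO so AC50 may be loss or gain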
Method in brief: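 Human umbilical vein endothelial cells, 24 h after chemical dosing; total protein measured by 0.1% sulforhodamine B staining after 10% TCA fixation, read at 560 nm. Bidirectional fitting against DMSO.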

[9] = BSK_BE3C_SRB: Viability Assessment in the BioMAP Diversity Plus: BE3C Assay (AID 2283028); settings: primary human bronchial epithelial cells
Method in brief: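 Primary human bronchial epithelium; chemical dosing, 24 h; 10% TCA fix, 0.1% SRB stain, A560; bidirectional fit vs DMSO baseline.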

[10] = read-out: Thrombomodulin, THBD (gene 7056); assay: BSK_3C_Thrombomodulin: BioMAP Diversity Plus: 3C Assay for Thrombomodulin Biomarker Activity (AID 2283029); settings: primary human endothelial cells (HUVEC); actives raise or lower the signal
Method in brief: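 Human umbilical vein endothelial cells were exposed to chemicals for 24 h; cell-surface thrombomodulin quantified by ELISA, with bidirectional fitting against DMSO baseline.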

[11] = read-out: Urokinase-type plasminogen activator receptor (uPAR), PLAUR (gene 5329); assay: BSK_4H_uPAR: BioMAP Diversity Plus: 4H Assay for Urokinase-type plasminogen activator receptor (uPAR) Biomarker Activity (AID 2283030); settings: primary human endothelial cells (HUVEC); actives raise or lower the signal
Method in brief: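 HUVEC, 24 h post-dose; uPAR by ELISA; bidirectional fit vs DMSO baseline.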

[12] = read-out: Vascular endothelial growth factor receptor 2 (Homo sapiens) (UniProt P35968); assay: BSK_4H_VEGFRII: BioMAP Diversity Plus: 4H Assay for Vascular endothelial growth factor receptor 2 (VEGFR2) Biomarker Activity (AID 2283031); settings: primary human endothelial cells (HUVEC); actives raise or lower the signal;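 as to AC50: cell-surface VEGFR2 protein level quantified by ELISA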
Method in brief: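 HUVEC (human primary), 4H system; 24 h post-dose; VEGFRII by ELISA; bidirectional curve fit vs DMSO baseline; gain or loss of signal scored.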

[13] = read-out: Human Leukocyte Antigen - DR isotype (HLADR), HLA-DRA (gene 3122); assay: BSK_BE3C_HLADR: BioMAP Diversity Plus: BE3C Assay for Human Leukocyte Antigen - DR isotype (HLADR) Biomarker Activity (AID 2283032); settings: primary human bronchial epithelial cells; actives raise or lower the signal
Method in brief: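 Human primary bronchial epithelial cells (BE3C system) exposed to compound for 24 hours; cell-surface HLA-DR measured by ELISA, fitted bidirectionally relative to DMSO. Total protein by SRB in parallel cultures tracked cytotoxicity.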

[14] = read-out: Vascular cell adhesion molecule 1 (VCAM1), VCAM1 (gene 7412); assay: BSK_4H_VCAM1: BioMAP Diversity Plus: 4H Assay for Vascular cell adhesion molecule 1 (VCAM1) Biomarker Activity (AID 2283033); settings: primary human endothelial cells (HUVEC); actives raise or lower the signal
Method in brief: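 Primary human umbilical vein endothelial cells, 4H stimulation system, treated for 24 h; cell-surface VCAM-1 quantified by ELISA. Bidirectional fitting against DMSO; cytotoxicity tracked by SRB total-protein staining in parallel cultures.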

[15] = read-out: Interferon-gamma inducible Protein 10 (IP10), CXCL10 (gene 3627); assay: BSK_BE3C_IP10: BioMAP Diversity Plus: BE3C Assay for Interferon-gamma inducible Protein 10 (IP10) Biomarker Activity (AID 2283034); settings: primary human bronchial epithelial cells; actives raise or lower the signal
Method in brief: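 Primary human bronchial epithelial cells, with IP-10 measured by ELISA 24 hours after chemical dosing. Bidirectional fit against DMSO; cytotoxicity checked by SRB total protein staining in parallel cultures.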

[16] = read-out: Transforming growth factor beta 1 (TGFb1), TGFB1 (gene 7040); assay: BSK_BE3C_TGFb1: BioMAP Diversity Plus: BE3C Assay for Transforming growth factor beta 1 (TGFb1) Biomarker Activity (AID 2283036); settings: primary human bronchial epithelial cells; actives raise or lower the signal
Method in brief: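 Primary human bronchial epithelial cells dosed with chemical; TGF-b1 measured by ELISA 24 h after dosing. Bidirectional curve fitting against DMSO negative control; SRB total-protein staining in parallel cultures gauged cytotoxicity.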

[17] = read-out: Plasminogen activator inhibitor-1 (PAI1), SERPINE1 (gene 5054); assay: BSK_BE3C_PAI1: BioMAP Diversity Plus: BE3C Assay for Plasminogen activator inhibitor-1 (PAI1) Biomarker Activity (AID 2283037); settings: primary human bronchial epithelial cells; actives raise or lower the signal
Method in brief: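 Primary human bronchial epithelial cells (BE3C system) exposed 24 h; PAI-1 quantified by ELISA. Parallel sulforhodamine B staining of total protein flags cytotoxicity. Bidirectional fit versus DMSO.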

[18] = read-out: urokinase plasminogen activator (uPA), PLAU (gene 5328); assay: BSK_BE3C_uPA: BioMAP Diversity Plus: BE3C Assay for urokinase plasminogen activator (uPA) Biomarker Activity (AID 2283038); settings: primary human bronchial epithelial cells; actives raise or lower the signal;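 also: uPA protein level quantified by ELISA in cell cultures; uPA read one day after compound addition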
Method in brief: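 ELISA read-out of uPA in human lung primary bronchial epithelial cultures, 24 h post-dosing. Gain or loss of signal fitted bidirectionally relative to DMSO baseline; cytotoxicity checked in parallel cultures via SRB total protein stain.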

[19] = read-out: Urokinase-type plasminogen activator receptor (uPAR), PLAUR (gene 5329); assay: BSK_BE3C_uPAR: BioMAP Diversity Plus: BE3C Assay for Urokinase-type plasminogen activator receptor (uPAR) Biomarker Activity (AID 2283039); settings: primary human bronchial epithelial cells; actives raise or lower the signal;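 also: cells exposed to compound for one day before measurement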
Method in brief: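 Primary human bronchial epithelial cells dosed for 24 h; uPAR quantified by ELISA with bidirectional fitting against DMSO. Overt cytotoxicity assessed in parallel cultures by SRB total-protein staining (0.1% SRB, 560 nm).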

[20] = read-out: Monokine induced gamma interferon (MIG), CXCL9 (gene 4283); assay: BSK_BE3C_MIG: BioMAP Diversity Plus: BE3C Assay for Monokine induced gamma interferon (MIG) Biomarker Activity (AID 2283035); settings: primary human bronchial epithelial cells; actives raise or lower the signal;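 also: MIG protein measured by ELISA in BE3C cultures after 24 h of dosing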
Method in brief: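 Primary human bronchial epithelial cells treated for 24 h; MIG levels measured by ELISA, fitted bidirectionally versus DMSO. Parallel SRB total-protein staining assessed cytotoxicity.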

Measured: AC50

Nc1ccccc1N
active: [14] 4.07 µM
not listed: [20]
inactive: all other assays above

Cc1cccc([N+](=O)[O-])c1C
not listed: [5] | [9] | [15]
inactive: all other assays above

CCCCCCOCCO
not listed: [20]
inactive: all other assays above

CCCCCCCCCCCCCO
active: [1] 37 µM | [2] 37.4 µM | [4] 32.1 µM | [5] 20.6 µM | [6] 38.6 µM | [7] 35.1 µM | [8] 31.8 µM | [11] 38.9 µM | [12] 30.6 µM | [14] 36.1 µM
inactive: [3] | [10] | [13] | [16] | [17] | [18] | [19]

Cc1nc(C)nc(N2C[C@@H](C)N(c3ccnc([C@@H](C)O)n3)[C@@H](C)C2)n1
not listed: [5]
inactive: all other assays above

CCCCCCCCCCO
not listed: [5]
inactive: all other assays above

Cc1cc(NC(=O)C(=O)O)cc(C)c1Oc1ccc(O)c2c1CCC2
not listed: [5] | [20]
inactive: all other assays above

CNC(=O)[C@H]1O[C@@H](n2cnc3c(NCc4cc(Cl)ccc4OCc4cc(C)no4)ncnc32)[C@H](O)[C@@H]1N
not listed: [9] | [20]
inactive: all other assays above

CNCc1cc(F)ccc1Oc1ccc(Cl)c(Cl)c1
active: [1] 20 µM | [4] 27.6 µM | [7] 26 µM | [8] 26.1 µM | [11] 26.9 µM | [13] 27.9 µM
not listed: [5] | [9] | [20]
inactive: all other assays above

C[C@]12C=CC(=O)C=C1CC[C@@H]1[C@@H]2C(=O)C[C@@]2(C)[C@H]1CC[C@]2(O)C(=O)CO
not listed: [5]
inactive: all other assays above

Cc1ccccc1Cl
not listed: [3] | [15] | [20]
inactive: all other assays above

COc1ccc2c(c1)c(CC(=O)O)c(C)n2C(=O)c1ccc(Cl)cc1
active: [5] 7.79 µM
not listed: [9] | [15]
inactive: all other assays above

COC(=O)c1ccc(O)cc1
not listed: [5] | [20]
inactive: all other assays above

COc1cc(S(=O)(=O)O)c(C)cc1N=Nc1c(O)ccc2cc(S(=O)(=O)O)ccc12
inactive: all assays above
